# Screening results (PubChem BioAssay)
# Rows were chosen to be rich in hits. Some 2.8% of all compounds tested hit in one or more screens of this group.
# TGFb inhibitor: inhibitors of TGF-b signaling | AID 588855 | HepG2 CAGA-GFP TGF-b/SMAD3 reporter, GFP fluorescence, 18 h; TGF-beta stimulated, 500 pg/mL final | hit rate 1.2% among 410,000 | Potency, µM (top dose mostly 46.1 µM), without a hit: at the top dose activity, negative = inhibition, hits mostly inhibitors; note: potency is the fitted concentration of half-maximal effect; % is set by controls: 0 for no effect and ±100 for the full control effect; nearly all actives have a fitted effect of over 65% in size
#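 Cell-based qHTS in HEPG2 carrying a CAGA-GFP Smad reporter; compounds added before 500 pg/mL final TGF-beta, 18 h incubation at 37 degrees C, GFP fluorescence quantified per cell by imaging cytometry.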
# HepG2 viability: kills HepG2 cells in TGF-b inhibitor counter-screen. hit rate 0.76% among 410,000. HepG2 CAGA-GFP viability, ATP luminescence, 18 h. Potency, µM (titrated, usually from 46.1 µM), without a hit: top-dose activity change, negative = cytotoxicity, most hits filed as cytotoxic; note: potency is the fitted concentration of half-maximal effect
#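 CellTiter-Glo luminescence gave cytotoxicity after 18 hours at 37 degrees C. The cells were HepG2 CAGA-GFP in 1% FBS DMEM, stimulated with 500 pg/mL TGF-beta after compound addition. %Activity was normalised to no-cell wells (complete cell-killing) and DMSO (no toxicity), and curves were fitted and classified.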
# CtBP-E1A inh: inhibitors of CtBP/E1A interaction | AlphaScreen GST-E1A/His-CtBP binding, 1536-well; stronger effect = lower value | activity change, % (concentration not given with the values) | hit rate 0.49% among 340,000; in the data active = activity change below about -65%; inconclusive = mostly about -30% to -63%; note: % is set by controls: 0 for no effect and ±100 for the full control effect
#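 Steps: dispense buffer (Tris pH 8.0, NaCl 300 mM, TCEP 1 mM, BSA, Tween 20); add 5X protein mix (GST-E1A, His-CtBP, 125 nM each); pin 23 nL compound; 2 h at 37 °C, dark; add 5X beads (50 ug/mL); 1 h; read.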
# Six1-Eya2 inh: Six1/Eya2 interaction inhibition | Q15475+O00167 | AlphaScreen GST-Six1/His-Eya2 binding, biochemical; stronger effect = lower value | activity change, % (no concentration beside the values) | hit rate 0.56% among 360,000 | AID 651725; in the data active = activity change below about -65%; inconclusive = mostly about -30% to -63%; note: % is set by controls: 0 for no effect and ±100 for the full control effect
#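 Homogeneous AlphaScreen proximity assay pairing GST-Six1 with His-tagged Eya2 (added as 5X mix: 250 nM and 500 nM) in 50 mM Tris pH 8.0, 300 mM NaCl, 1 mM TCEP. Glutathione donor and nickel acceptor beads; 1 h, 37 °C, dark.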
# ATXN2 expr inh: ATXN2 expression inhibition. HEK-293 ATXN2-luciferase reporter, luminescence, 24 h. Potency, µM (series often up to 57 µM), for inactives: top-dose activity change, negative = inhibition, usual class: inhibitors. hit rate 0.72% among 360,000; note: potency is the fitted concentration of half-maximal effect; % is set by controls: 0 for no effect and ±100 for the full control effect; nearly all actives have a fitted effect of over 55% in size
#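 ATXN2-luciferase reporter cells (luciferase flanked by upstream and downstream ATXN2 gene portions) were treated 24 h at 37 °C with compounds at up to 57 uM. SteadyGlo luminescence gave expression; GF-AFC fluorescence gave viability.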
# ATXN viability: cell viability loss in ATXN counter-screen; Potency, µM (top dose mostly 56.7 µM), actives largely listed as cytotoxic; AID 651635; hit rate 0.49% among 400,000; S2 cells (HEK-293 line with an ATXN2-luciferase reporter) viability, CellTiter-Fluor protease fluorescence, 24 h; note: potency is the fitted concentration of half-maximal effect; nearly all actives have a fitted effect of over 40% in size
# * marks the source's active call; other numbers are inactive results; i = inactive; ? = inconclusive; nt = not tested or not shown. Unless noted, calls come from the whole dose curve; as a rule, active = well fitted curve in the direction sought with a large enough effect; inconclusive = small, poorly fitted or top-dose-only effect, or another doubt; inactive = no such curve, though single readings can be large; an effect the other way counts as inactive or inconclusive.
SMILES,TGFb inhibitor,HepG2 viability,CtBP-E1A inh,Six1-Eya2 inh,ATXN2 expr inh,ATXN viability
CCN(CC)CCCNC(=O)c1cc2c(-c3cccc(OC)c3)nn(C)c2s1,20%,-40%,nt,?,nt,i
c1ccc(-n2ncc3c(N4CCCCC4)ncnc32)cc1,-4%,-26%,-8,10,13µM*,i
Cc1ccc2cc(CNC(C)c3cccc4ccccc34)c(N3CCC(O)CC3)nc2c1 (stereo not drawn),nt,nt,nt,nt,nt,i
c1cnc2ccc3ncccc3c2c1,4%,0%,-3,0,34%,i
Cc1ccc(C)c(Sc2ccc(NC(=O)CCN3C(=O)NC4(CCCC4)C3=O)cc2)c1,?,16µM*,-5,-1,?,?
COC(=O)C1=C[C@@H](C(=O)OC)[C@@H]2C3=C(C(=O)C2(C)C)[C@H](C)n2c(=O)n(C)c(=O)n2[C@@H]3C1,?,-27%,nt,nt,nt,nt
O=C1CCCC(O)=C1C(C#Cc1ccccc1)C1=C(O)CCCC1=O,?,16µM*,-11,1,?,?
CCC(COC)Oc1cc(NCc2ccccc2)c2ncn(C(C)C)c2c1 (stereo not drawn),?,-113%,?,-23,-3%,22µM*
CC(C)(C)n1ncc2c(=O)n(Cc3ccc(F)cc3F)cnc21,5%,-24%,nt,nt,nt,nt
COc1ccccc1-c1ccnc(-n2ncc(C(=O)NC(C)(C)CO)c2C2CC2)n1,nt,nt,nt,nt,nt,i
COc1cccc(/C=N/Nc2ncccc2[N+](=O)[O-])c1OC,-20%,-60%,-8,-17,3.2µM*,i
Cc1ccc2[nH]cc(C(c3ccccc3)c3ccc(C)s3)c2c1 (stereo not drawn),13µM*,11µM*,nt,nt,?,?
CCC(c1nnc(SCC(=O)Nc2cc(C)on2)o1)N(C)C (stereo not drawn),2%,1%,-91*,?,-4%,i
C#CCC(Cc1cnc2nc(N)nc(N)c2n1)c1ccc(C(=O)N[C@@H](CCC(=O)O)C(=O)O)cc1 (stereo partly drawn),nt,nt,nt,nt,0.54µM*,?
CN(C)c1ccc(C(I)C(I)c2ccnc3ccccc23)cc1 (stereo not drawn),1%,-56%,nt,nt,nt,nt
CCN(CC)CCCNC(=O)c1ccc2nc(N3CCCCC3)sc2c1,23%,-6%,nt,nt,35%,i
CCC1CN(CCNC(=O)c2ccccc2-n2cccn2)Cc2cc(OC)ccc2O1 (stereo not drawn),nt,nt,nt,nt,nt,i
COCCN1CN(S(=O)(=O)c2ccccc2)c2nc3ccccc3nc21,11%,0%,-2,-82*,3%,i
CC(C)N1CCc2c(sc(NC(=O)c3ccc(S(=O)(=O)N4CCc5ccccc54)cc3)c2C(N)=O)C1,?,13µM*,-10,-15,?,?
O=C(CSc1ccc2nnc(-c3cccnc3)n2n1)Nc1ccc(F)cc1F,11%,0%,-69*,?,-5%,i
OC(CN1CCCCC1)c1cc(-c2ccccc2)on1 (stereo not drawn),nt,nt,nt,nt,nt,i
Cc1nc(SCC(=O)Nc2ccc(C)c(Cl)c2)cc(-c2ccccc2)n1,10µM*,-12%,nt,nt,nt,nt
CC(=O)Nc1sc2c(c1-c1nc3ccccc3s1)CN(C(C)C)CC2,34%,4%,nt,nt,3.5µM*,i
O=C(Oc1cccc2cccnc12)c1cccc([N+](=O)[O-])c1,-16%,-12%,-75*,-69*,5%,i
Oc1ccc(C2=Cc3ccc(O)cc3OC2)cc1,nt,nt,nt,nt,102%,nt
CCN1CCOC(=O)C1CC(=O)Nc1cc(Cl)ccc1C (stereo not drawn),?,-3%,nt,nt,nt,nt
